# In PubChem BioAssay AID588856 (National Center for Advancing Translational Sciences (NCATS), 2011):
# Where “and” joins values, the source holds several entries; their conditions need not be identical. Equal entries are not always repeated. Screen size: about 410,000 compounds; about 3,100 (0.76%) were called active. Calls come from the whole dose curve; as a rule, active = well fitted cell-killing curve with a large enough effect; inactive = no such curve, though single readings can be large or run the other way. This excerpt belongs to a sample that is enriched for actives. More than one record can exist for a structure, and the calls need not agree.
# Test: qHTS for Inhibitors of TGF-b: Cytotox Counterscreen
# Conditions: HepG2 CAGA-GFP viability, ATP luminescence, 18 h; series mostly up to 46.1 µM; activity change, negative = cytotoxicity: at the top concentration
# Procedure, shortened: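 HepG2 CAGA-GFP cells (1000/well, DMEM with 1% FBS) received compound, then TGF-beta at 500 pg/mL final, and were incubated 18 hours at 37 degrees C. Viability was read by CellTiter-Glo luminescence. Media-only wells were set as complete cell-killing and DMSO as no toxicity.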
# Potency is the fitted concentration of half-maximal effect.
Structure (SMILES),"activity change, negative = cytotoxicity",Potency
CC(=O)/C(=N\Nc1ccc(Cl)cc1Cl)Sc1cccc2cccnc12,–,3.98 µM (active)
COc1cccc(-c2cc3nc(NCCOc4ccccc4Cl)n(C)c(=O)c3s2)c1,-25.5% (inactive),–
O=C(Cn1ncn2nc(-c3cccs3)cc2c1=O)NCc1cccc(Br)c1,-4.13% (inactive),–
O=C(c1cnn2c1NC(=C1CC1)C=C2C(F)F)N1CCc2ccccc2C1,-9.79% (inactive),–
Cc1cc2nc(-c3ccc(NC(=O)c4cc5ccccc5o4)cc3)oc2cc1C,-1.43% (inactive),–
Cc1cc(F)ccc1NS(=O)(=O)c1ccc(-n2cccn2)cc1,-13.1% (inactive),–
O=C(CC1NCCc2ccccc21)Nc1cccc(Cl)c1 (stereo not drawn),-10.5% (inactive),–
CCc1nnc(NC(=O)CCN(c2ccc(C)cc2)S(=O)(=O)c2ccccc2)s1,-28% (inactive),–
Cc1nc(SCC(=O)Nc2ccc(C(=O)O)cc2)n[nH]1,-5.27% (inactive),–
CCCCC(O)(CCCC)C(=O)NN(C(=O)CCl)c1ccccc1,-35.8% (inactive),–
CCOC(=O)c1c(NC(=O)C(C)Sc2c[nH]c3ccccc23)sc2c1CCC2 (stereo not drawn),–,25.1 µM (active)
Cc1ccc(C(=O)CC2(O)C(=O)N(CCc3ccccc3)c3ccc(Br)cc32)cc1 (stereo not drawn),-109% (inactive),–
CNCCCOc1cc2nc(N3CCCN(C)CC3)nc(NC3CCN(C)CC3)c2cc1OC,18.3% (inactive),–
COc1ccc(Cc2nc3ccc(C(=O)NCc4ccc(OC)cc4OC)cc3o2)cc1,-13.9% (inactive),–
COc1cc(C(=O)N2CCC(c3ccncc3)CC2)cc(OC)c1OC,-29.2% (inactive),–
Cc1cccc(Cn2c(SCc3ccc(C(=O)N4CCC(C)CC4)cc3)nc3ccncc32)c1,–,12.6 µM (active)
CSc1ccc(CCNC(=O)c2cc(C)nc3c2c(C)nn3-c2cccc(F)c2)cc1,-6.92% (inactive),–
COc1ccccc1CNC(=O)c1cc(-c2cc(Cl)ccc2C)n[nH]1,-28.1% (inactive),–
NC(=O)COc1ccc(/C=N/NC(=O)C2CCCN2S(=O)(=O)c2ccc(Cl)cc2)cc1 (stereo not drawn),-2.7% (inactive),–
CC(C)(C)C1CCC(NC(=O)c2cnn3c2NC(=C2CC2)C=C3C(F)F)CC1 (stereo not drawn),-16.9% (inactive),–
CCOc1ccccc1NC(=O)c1ccc2c(c1)CCN2S(=O)(=O)c1ccc(C)cc1,-0.334% (inactive),–
CN(N=O)c1ccc(C=C2c3ccccc3-c3ccccc32)cc1,-2.38% (inactive),–
COc1ccc(C(=O)Nc2ccccc2C(=O)N/N=C/c2ccc(O)c(OC)c2)cc1,–,3.55 µM (active)
Cc1ccc(SCC(CC(C)C)N2CCN(CCc3ccccc3)CCC2=O)cc1 (stereo not drawn),-32.1% (inactive),–
Cc1cccc(NC(=O)Cn2c(=O)n(CCC(C)C)c(=O)c3cccnc32)c1,0.34% (inactive),–

Structure (SMILES),"activity change, negative = cytotoxicity",Potency
CCOc1ccc(C(=O)Nc2ccc3nc4c(c(Nc5ccccc5OC)c3c2)CCCC4)cc1,-37.6% (inactive),–
O=C(CSc1oc(-c2ccco2)nc1S(=O)(=O)c1ccc(Cl)cc1)c1ccccc1,-1.63% (inactive),–
COC(=O)c1c(NC(=O)c2ccc(S(=O)(=O)N3CCOCC3)cc2)sc2c1CCN(C(C)C)C2,-16.4% (inactive),–
O=[N+]([O-])c1ccc(/C=C/c2ccc3cccnc3c2)cc1,-53.7% (inactive),–
CSc1nc(Nc2ccc(F)cc2)cc(-c2ccccc2)n1,-48.3% (inactive),–
Cc1ccc(Oc2ccc3c(c2)C(=O)N(c2cccc4cccnc24)C3=O)cc1,18.4% (inactive),–
CCN(CC)S(=O)(=O)c1ccc(N2CCCC2)c(NC(=O)c2ccc([N+](=O)[O-])o2)c1,-82.1% (inactive),–
Cc1[nH]n(-c2ccc([N+](=O)[O-])cc2)c(=O)c1C=NCCN1CCN(C(=O)c2ccccc2F)CC1,–,2 µM (active)
O=C(NCC1CC1)C1(C(F)(F)F)C/C(=C\CCO)CCCO1 (stereo not drawn),2.46% (inactive),–
CCC1CCCCN1Cc1c(O)ccc2c(=O)c(Oc3ccccc3Cl)c(C(F)(F)F)oc12 (stereo not drawn),-91.3% (inactive),–
COc1ccc(NC(=O)CCCN2C(=O)CCn3nc(-c4cn(C)c5ccccc45)cc32)cc1OC,-1.61% (inactive),–
O=C(c1c(Cl)cccc1Cl)N1CCN(c2cccc3[nH]ccc23)CC1,–,0.447 µM (active)
CO[C@H]1O[C@@H]2O[C@@]3(C)CC[C@@H]4[C@@H](C)CC[C@@H]([C@H]1C)[C@@]24OO3,-0.721% (inactive),–
COc1ccc(C(=O)COC(=O)C(O)c2ccccc2)c(OC)c1 (stereo not drawn),-6.27% (inactive),–
CCN(CC)CCOc1ccc2c(c1)C(=NNC(=O)c1ccccn1)c1cc(OCCN(CC)CC)ccc1-2,–,15.8 µM (active)
O=C(O)C1CC=CC2CCN(C3CCCCC3)C(=O)C21 (stereo not drawn),-8.33% (inactive),–
CCc1nc2ccc(C(=O)Nc3ccc(OC)c(OC)c3)cn2c1N(C)C(=O)c1cccc(OC)c1,-0.381% (inactive),–
CCCC(O)(CCC)C(=O)NN(C(=O)CCl)c1cccc(C)c1,–,20 µM (active)
COc1cc(-c2cc3n(C)c(C)c(CCC(=O)Nc4ccc(F)cc4)c(=O)n3n2)cc(OC)c1OC,2.54% (inactive),–
CC1CCN(S(=O)(=O)c2ccc3c(ccn3CCC(=O)NCc3ccc(N(C)C)cc3)c2)CC1,-26.5% (inactive),–
Cc1cccc(NC(=O)N2CCC(CN3CCc4ccccc4C3)CC2)c1C,-0.594% (inactive),–
CCOc1ccc(CNC(=O)C2CCCN(c3nnc(C)c4c(C)n(-c5ccccc5)nc34)C2)cc1 (stereo not drawn),–,inactive and 12.6 µM (active)
CC(=O)c1ccc(NC(=O)COc2ccccc2-c2nc(-c3ccccc3)no2)cc1,-1.05% (inactive),–
O=C1CN(Cc2ccccc2)S(=O)(=O)c2ccccc21,-3% (inactive),–
COc1cccc(CNC(=O)c2ccc3c(c2)sc2nc(-c4cccc(OC)c4)cn23)c1,-20.8% (inactive),–

Structure (SMILES),"activity change, negative = cytotoxicity",Potency
Cc1ccc(OCC(=O)OCc2cc(=O)n3nc(C4CC4)sc3n2)cc1,-0.276% (inactive),–
CCn1c(=O)c(=O)[nH]c2c(=O)oc3ccc(S(=O)(=O)Nc4ccc(OC)cc4)cc3c21,0.0878% (inactive),–
CC(C)CC[n+]1ccn(C2=C([O-])c3ccccc3C(=O)/C2=N\S(=O)(=O)c2ccccc2)c1,–,5.62 µM (active)
CC(C)c1ccc(Cn2c(COc3ccccc3)nc3ccccc32)cc1,-27.8% (inactive),–
O=C(Nc1ccc(Br)cn1)c1ccc([N+](=O)[O-])o1,–,17.8 µM (active)
N=c1n(Cc2ccc(Cl)cc2)c2ccccc2n1CC(O)c1ccco1 (stereo not drawn),–,12.6 µM (active)
CCCN(CCC)CCCNC(=O)Cn1ncc2c3ccccc3n(Cc3ccccc3)c2c1=O,-15.3% (inactive),–
COc1cc(NC(=O)CCn2nc(C)cc2C)cc(OC)c1OC,-1.73% (inactive),–
CCN1CCCC1CNC(=O)c1ccc2c(c1)NC(=O)/C(=C\c1ccccc1F)S2 (stereo not drawn),–,15.8 µM (active)
Cc1cccc(-c2nc3ccc(C(=O)NCCN4CCN(C)CC4)cc3nc2-c2cccc(C)c2)c1,–,12.6 µM (active)
CCNC(=O)c1cnn(-c2ccccc2)c1-c1ccccc1,-1.48% (inactive),–
CCCCCn1c(CCNC(=O)c2ccc(F)cc2)nc2ccccc21,-40.8% (inactive),–
CCC(=O)N1CCc2cc(CNC(=O)Nc3ccccc3Cl)ccc21,-8.04% (inactive),–
CN(C)c1ccc(/C=C/c2sc3ccccc3[n+]2CCCCBr)cc1,-31.8% (inactive),–
Nc1ccc(Nc2ccccc2)cc1,–,12.6 µM (active)
CCCOc1ccc(C(=O)C(CCC(CNCC)C(=O)c2ccc(OCCC)cc2)CNCC)cc1 (stereo not drawn),–,3.16 µM (active)
CCn1c(=O)c2cc(C(=O)NCCc3ccc(Cl)cc3)sc2c2ccccc21,3.83% (inactive),–
Cc1cccnc1C(NC(=O)C1CCN(Cc2ccc(Cl)c(Cl)c2)CC1)c1ccc(Cl)cc1 (stereo not drawn),-35.5% (inactive),–
CCOc1ccc(Nc2nc3c(S(=O)(=O)c4cccc(Cl)c4)nnn3c3ccsc23)cc1,-14.5% (inactive),–
CCOc1ccccc1NC(=O)CN1CCCN(Cc2cccc(Cl)c2)S1(=O)=O,-14.1% (inactive),–
COCCCNC(=O)c1c(NC(=O)c2cc(=O)c3cc(C)c(C)cc3o2)sc2c1CCCC2,2.12% (inactive),–
O=C(CSc1nc2ccc(Nc3nc(N4CCOCC4)nc(N4CCOCC4)n3)cc2s1)NCc1ccco1,-31.4% (inactive),–
O=C(Nc1ccccc1Cl)/C(Cl)=C(\Cl)S(=O)c1ccccc1 (stereo not drawn),–,3.55 µM (active)
CCOc1ccc(C(=O)N2CCN(CCc3ccccn3)CC2)cc1,3.93% (inactive),–
COc1ccc(CN2C(CC(=O)Nc3cccnc3)c3ccc(C(F)(F)F)cc3S2(=O)=O)cc1 (stereo not drawn),-2.15% (inactive),–

Structure (SMILES),"activity change, negative = cytotoxicity",Potency
Cc1ccc(N(C)C(=O)C2CCN(S(=O)(=O)c3ccc4c(c3)CCCN4C(=O)C3CCC3)CC2)cc1,-11.8% (inactive),–
CCN1CCN(c2cc(C)c3cc(NC(=O)c4cc(Cl)ccc4OC)ccc3n2)CC1,–,11.2 µM (active)
Brc1nc2ncnc(NCc3ccco3)c2[nH]1,-23.3% (inactive),–
c1ccc2cc3c(NCCN4CCOCC4)ccnc3cc2c1,–,3.55 µM (active)
CC1=C(C(=O)N2CCN(c3cccc(C(F)(F)F)c3)CC2)C2(CCCCC2)OC1=O,-7.07% (inactive),–
COc1ccc(/C=C/C(=O)c2cc(Br)ccc(=O)c2O)cc1,-35.7% (inactive),–
Cc1ccc(C)c(Cn2c(CCCNC(=O)C3CCCCC3)nc3ccccc32)c1,-9.35% (inactive),–
C[N+]1(CC(=O)c2cccs2)CCOCC1,-3.11% (inactive),–
CCN(CC)/[N+]([O-])=N/OCOC(=O)Cc1c(C)n(C(=O)c2ccc(Cl)cc2)c2ccc(OC)cc12,-23.8% (inactive),–
Cc1cc(C)cc(NS(=O)(=O)c2ccc(Oc3ncc(C(F)(F)F)cc3Cl)cc2)c1,–,12.6 µM (active)
CCOC(=O)c1scc(-c2ccccc2)c1S(=O)(=O)Nc1ccccc1F,-27.7% (inactive),–
SCc1nc2ccc(Cl)cc2[nH]1,-19.2% (inactive),–
CCc1ccc(NS(=O)(=O)c2ccc3[nH]cc(C(=O)NCCc4cccc(C)c4)c(=O)c3c2)cc1,-5.43% (inactive),–
O=C(Nc1cccc2cccnc12)C(F)(F)F,-32.1% (inactive),–
CCOC(=O)c1c(NC(=O)c2ccc(S(=O)(=O)N3CCCC(C)C3)cc2)sc2c1CCN(C(C)C)C2 (stereo not drawn),–,10 µM (active)
CC(C)(C)OC(=O)C[C@@H]1C/C=C\C[C@@H](CC(=O)N[C@H](CO)Cc2ccccc2)C(=O)NC[C@@H](c2ccccc2)OC1=O,-6.66% (inactive),–
CCOC(=O)c1c(NC(=O)C2CCN(S(=O)(=O)c3ccc(Cl)cc3)CC2)sc2c1CCCC2,7.04% (inactive),–
O=S(=O)(c1ccc(Cl)cc1)c1nc(-c2ccccc2F)oc1NCCN1CCOCC1,16.4% (inactive),–
O=c1[nH]c(CCl)nc2cc(-c3ccc(Cl)cc3)sc12,–,4.47 µM (active)
CCc1ccc(-c2nn(-c3ccccc3C)cc2C(=O)N2CCN(C3CCS(=O)(=O)C3)CC2)cc1 (stereo not drawn),-12% (inactive),–
CC(C)(C)OC(=O)N1CCC(c2c(C(=O)NCc3ccccn3)cnn2-c2ccc(F)cc2)CC1,-89.9% (inactive),–
CCOc1ccc(NC(=O)c2cc(S(=O)(=O)N3CCCC3)c[nH]2)cc1,-5.65% (inactive),–
Cc1ccc2c(c1)N(C(=O)CCC(=O)NCc1ccccc1F)CC(C)O2 (stereo not drawn),-1.52% (inactive),–
